Source: PubChem BioAssay (Sanford-Burnham Center for Chemical Genomics)
Sampled rows, rich in hits. Any-hit rate of the full collection: about 2.1%.
PABP FP inh = PABP poly(A) RNA binding inhibitors, primary screen, biochemical, fluorescence polarization, uHTS | Polyadenylate-binding protein 1 (Homo sapiens), P11940 | inhibition, % at 35 µM | 1% of 290,000 active | AID 2014, 2009;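 note: calls also rest on retests at 20 µM and on dose response follow-up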
CendR NRP1 mod = modulators of CendR peptide binding to NRP-1, primary screen, biochemical, fluorescence polarization, uHTS | Neuropilin-1 (Homo sapiens), O14786 | FAM-RPARPAR peptide binding to NRP-1 | inhibition, % at 25 µM | 0.85% of 360,000 active;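 active = inhibition or corrected inhibition above about 18%, plus a signal ratio from 0.5 to 1.5, limit read from the data, passing the limit was not always enough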
PABP1 MLLE inh = inhibitors of PABP1 MLLE–PAM2 peptide binding, primary screen, biochemical, fluorescence polarization, FITC-PAM2, GST-MLLE. Polyadenylate-binding protein 1 (Homo sapiens), P11940. inhibition, % at 20 µM. 0.36% of 360,000 active; in the data active = inhibition above about 35%, passing the limit was not always enough
eIF4H FP inh = human eIF4H binding inhibitors, primary screen, translation initiation inhibitor project, biochemical, uHTS, fluorescence polarization | AID 2012, 2009 | eIF4H fluorescence polarization binding assay | 0.94% of 290,000 active | inhibition, % at 35 µM;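 note: calls also rest on retests at 20 µM and on dose response follow-up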
Hits are given with their value; n = inactive; u = inconclusive; x = no result given; + = active, no number. Unless noted, the rule behind the calls is not given here.

SMILES	PABP FP inh	CendR NRP1 mod	PABP1 MLLE inh	eIF4H FP inh
Cc1ccc2sc(C)[n+](CCCS(=O)(=O)[O-])c2c1	n	n	n	n
Cc1ccccc1-c1cccc([C@@H]2C[C@H]3[C@H](CON3C)CN2Cc2cc(Cl)cc(Cl)c2)c1	x	n	n	x
O=[N+]([O-])c1ccc(Cl)c(/C=N/n2c(-c3ccncc3)n[nH]c2=S)c1	n	n	n	n
COc1ccc(NC(=S)NC(NC(=O)c2cccc3ccccc23)C(Cl)(Cl)Cl)c([N+](=O)[O-])c1 (stereo not drawn)	n	n	n	n
O=C(Nc1nnc([C@@H]2O[C@H](CO)[C@@H](O)[C@H]2O)s1)Nc1ccccc1C(F)(F)F	x	n	n	x
COc1ccc(NC(=O)c2c3c(nc4ccccc24)CCC3)cc1S(=O)(=O)N1CCOCC1	8.5	n	n	n
O=C(/C=C/c1ccccc1)c1ccccn1	n	37	n	n
COc1ccccc1OCC(=O)NCC(c1cccs1)N1CCOCC1 (stereo not drawn)	n	25	n	n
C[C@H](NC(=O)CCC1CCC(=O)N1)c1ccccc1 (stereo partly drawn)	x	19.1	n	x
CC1(C)CC(=O)C2=C(C1)Nc1ccccc1NC2c1ccccc1F (stereo not drawn)	n	n	48	n
Cc1ccc(S(=O)(=O)N2CCSCCSCCSCCSCC2)cc1	x	n	n	x
COc1ccc2cc(C3(C)NC(=O)N(CC(=O)N4CCCCC4)C3=O)ccc2c1 (stereo not drawn)	x	n	n	x
Cc1ccc(C(=O)NCCCNCCCN(C)C)cn1	59	n	n	68
O=C(c1ccccc1F)N1CCN(C(=O)C(c2ccccc2)c2ccccc2)CC1	n	22	n	n
CC(NC(=O)CCC(=O)NC(C)c1ccccc1)c1ccccc1 (stereo not drawn)	n	n	n	n
COc1cccc(CC(NC(C)=O)C(=O)NC2CCN(C(=O)c3ccncc3)CC2)c1OC (stereo not drawn)	n	n	n	n
Cc1ccc(NC(=O)c2c3c(nc4ccccc24)CCC3)cc1S(=O)(=O)N(C)C	n	n	n	72
CN(C)S(=O)(=O)c1cccc(NC(=O)COc2ccccc2C(=O)NCc2ccccc2)c1	x	n	n	x
O=C(c1ccc(-c2ccccc2Cl)s1)N1CCOCC1	x	35	n	x
CCc1ccc(NC(=S)Nc2ccc3[nH]c(=O)[nH]c3c2)cc1	72	n	n	1.7
CNS(=O)(=O)c1ccc(CNC[C@H]2O[C@@H](n3cnc4c(=O)[nH]c(N)nc43)[C@H](O)[C@@H]2O)cc1	x	n	n	x
COc1cc2oc(=O)ccc2cc1-c1c(OC)ccc2ccc(=O)oc12	x	n	n	x
Cc1cccnc1NC(=O)CN1C(=O)NC(C)(c2ccc3ccccc3c2)C1=O (stereo not drawn)	x	27.9	n	x
O=c1c2ccccc2nc(SCc2nc(-c3ccccc3)no2)n1-c1ccc(F)cc1	+	n	n	86.6
Cc1ccc(NC2=CC(=O)CC(C)(C)C2)cc1Cl	n	n	n	n
SMILES	PABP FP inh	CendR NRP1 mod	PABP1 MLLE inh	eIF4H FP inh
Nc1ccc(-c2nc3ccccc3s2)cn1	n	n	n	n
O=C(/C=C/c1cn(CC(O)CN2CCOCC2)c2ccccc12)c1cccs1 (stereo not drawn)	44.3	x	x	n
COc1ccc(C(C)C)cc1-c1cc(C(=O)NCc2cc(C(F)(F)F)cc(C(F)(F)F)c2)[nH]n1	x	n	n	x
O=C1C=CN2CCOCC2C1 (stereo not drawn)	x	n	n	x
C/C(=N\O)c1cc(Cl)ccc1O	n	n	n	n
COc1ccc(CCNC(=O)c2nnn(CC(=O)Nc3ccccc3C)c2N)cc1OC	n	28	n	n
Cc1ccsc1/C=N/NC(=O)C(=O)NCC(C)C	n	32	n	n
COc1cc(C(=S)N2CCCCC2)ccc1O	n	n	38	n
CCN1C(=O)CC(Sc2ccccc2N)C1=O (stereo not drawn)	n	n	n	n
CCOc1ccccc1Nc1cc(C)c2cccc(C)c2n1	n	n	n	n
Cc1ccccc1NC(=O)CN(C)S(=O)(=O)c1cccs1	n	n	n	n
COc1nc2ccccc2cc1-c1noc(-c2cccnc2)n1	n	x	x	n
COC1=C/C(=C/c2c(O)c(C#N)c3ccccn23)C=CC1=O	39	n	n	n
Cc1oc2c(C)c(O)ccc2c(=O)c1N1C(=O)c2ccccc2C1=O	n	n	n	n
CCOC(=O)C1=c2s/c(=C\c3ccncc3)c(=O)n2C(N)=C(C(=O)OC)C1c1ccncc1 (stereo not drawn)	n	n	n	n
COc1ccccc1NC(=O)CCN1CC(C)OC(C)C1 (stereo not drawn)	+	n	n	n
CCOC(=O)Cc1cc(=O)c2c(=O)n(-c3ccccc3)[nH]c2[nH]1	54	n	n	6.0
Cc1ccc(C2C(C#N)=C(N)Oc3c2oc(CO)cc3=O)o1 (stereo not drawn)	n	n	n	45.3
CCC1Nc2ncnc(N3CCCCC3)c2N(Cc2ccccc2)C1=O (stereo not drawn)	x	n	n	x
CCCCn1c(N)c(N(CCOC)C(=O)CCCc2nc3ccccc3c(=O)[nH]2)c(=O)[nH]c1=O	x	n	n	x
NS(=O)(=O)c1ccc(NC(=S)Nc2cc(Cl)c(Cl)cc2Cl)cc1	n	n	n	n
CCOC(=O)N1CCC(NS(=O)(=O)c2ccc3c(c2)oc(=O)n3C)CC1	56	n	n	67
O=C(N/N=C/C=C/c1ccccc1)c1ccccn1	n	n	n	n
O=C(NCCO)c1ccc(Cl)c(Cl)c1	n	n	n	n
COC(=O)c1cc(O)cc(OC)c1C(=O)c1c(O)cc(C)cc1O	n	n	n	n
SMILES	PABP FP inh	CendR NRP1 mod	PABP1 MLLE inh	eIF4H FP inh
O=C(Cc1c(F)cccc1Cl)c1ccc(O)cc1O	57.9	n	n	n
COC(=O)c1cc(O)cc(OC)c1Oc1cc(C)cc(O)c1C(=O)O	73.7	n	n	89.9
C(#CCN1CCC(Cc2ccccc2)CC1)COCCOCc1ccccc1	n	n	n	n
Cc1ccc(CN2C(=O)N/C(=C/c3ccc4c(c3)n(C)c(=O)n4C)C2=O)cc1	n	x	x	n
CCOC(=O)c1c(-c2ccccc2)csc1NC(=O)CSc1nncs1	80	n	n	n
O=S1(=O)CCC(n2nccc2-c2ccccc2)C1 (stereo not drawn)	n	n	n	n
CCCN(CCC)S(=O)(=O)c1ccc(C(=O)Nc2nnc(-c3cc(OC)cc(OC)c3)o2)cc1	n	25	n	n
S=c1[nH]nc(COc2ccccc2)n1/N=C/C=C/c1ccco1	68	n	n	81
CCOC(=O)C(C)Sc1nnc(Cc2cc(=O)[nH]c(=O)[nH]2)n1-c1ccc(OCC)cc1 (stereo not drawn)	n	n	n	n
COc1ccc(Nc2cc(C)nc3ccc(OC)cc23)cc1	n	29.2	n	n
CCC1CCCCN1CCCNC(=O)c1ccc(CS(=O)(=O)c2ccccc2OC)o1 (stereo not drawn)	n	n	n	n
COc1ccc(OC)c(NC(=O)CSC2=NCCS2)c1	n	n	40	n
